Data published in PubChem BioAssay (NCI).
This is part of a sample that, as a whole, favours compounds with a hit. Of some 79,000 tested, about 15% had one in any assay. Active and inactive are the calls of the source. No stated cut-off is given here; in the data, active means growth inhibition above about 70%; inactive means the rest.

Columns and labels:
[1] = NCI Yeast Anticancer Drug Screen. Data for the rad52 strain (AID 147);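 further: 0% = growth of vehicle-treated control cultures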; settings: S. cerevisiae rad52 mutant growth inhibition, stronger effect = higher value
In short: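 Screen used a yeast mutant impaired in DNA repair. After compound exposure, growth was measured. Values reflect inhibition compared with vehicle-treated cells.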

[2] = NCI Yeast Anticancer Drug Screen. Data for the wt1 strain (AID 149);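 further: 0% = growth of vehicle-treated wt1 cultures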; settings: S. cerevisiae wt1 strain (SPY 50644) growth inhibition, stronger effect = higher value
In short: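 Each compound is tested on wt1 yeast and the loss of growth versus vehicle gives the inhibition value.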

[3] = NCI Yeast Anticancer Drug Screen. Data for the rad50EPP+ strain (AID 151);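 further: 0% = growth of vehicle-treated control cultures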; settings: S. cerevisiae rad50 mutant strain, stronger effect = higher value
In short: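 Exposing the rad50EPP+ strain to each compound, growth was compared with vehicle-only cultures to give inhibition.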

[4] = NCI Yeast Anticancer Drug Screen. Data for the mgt1 strain (AID 153); settings: S. cerevisiae mgt1 mutant growth inhibition, stronger effect = higher value
In short: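 Genetically defined yeast (mgt1) treated with compound; inhibition of growth expressed against vehicle-treated controls.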

[5] = NCI Yeast Anticancer Drug Screen. Data for the rad50 strain (AID 155);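 further: 0% = growth of vehicle-only cultures of the same strain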; settings: S. cerevisiae rad50 strain growth inhibition, stronger effect = higher value
In short: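 Vehicle-treated cultures provide the reference for the growth inhibition reported for compound-exposed, repair-deficient yeast.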

[6] = NCI Yeast Anticancer Drug Screen. Data for the mec2-1 strain (AID 157); settings: S. cerevisiae mec2-1 strain, stronger effect = higher value
In short: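 Readout is yeast growth inhibition, normalised to vehicle-treated controls, in the mec2-1 strain exposed to compound.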

[7] = NCI Yeast Anticancer Drug Screen. Data for the rad14 strain (AID 159);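 further: 0% = growth of vehicle-treated control cultures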; settings: S. cerevisiae rad14 strain growth inhibition, stronger effect = higher value
In short: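 Inhibition of growth is reported for a repair-deficient yeast mutant following compound treatment, calculated relative to cultures that received vehicle.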

[8] = NCI Yeast Anticancer Drug Screen. Data for the CLN2oe strain (AID 163);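 further: 0% = growth of vehicle-only control cultures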; settings: S. cerevisiae CLN2oe strain, stronger effect = higher value
In short: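 Values reflect how much compound exposure reduced yeast growth, referenced to vehicle-exposed cells. Assay organism is a strain with a defined genetic change affecting cell-cycle control.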

[9] = NCI Yeast Anticancer Drug Screen. Data for the cln2 rad14 strain (AID 165);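 further: 0% = growth equal to vehicle treated cultures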; settings: S. cerevisiae cln2 rad14 strain, stronger effect = higher value
In short: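 Relative to vehicle controls, growth inhibition of compound-treated cln2 rad14 yeast was recorded.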

[10] = NCI Yeast Anticancer Drug Screen. Data for the bub3 strain (AID 167); settings: S. cerevisiae bub3 mutant strain, stronger effect = higher value
In short: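 Mutant yeast screening strain plus compound; vehicle-treated cultures serve as the 0% inhibition reference.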

[11] = NCI Yeast Anticancer Drug Screen. Data for the wt2 strain (AID 169); settings: S. cerevisiae wt2 strain growth inhibition, stronger effect = higher value
In short: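 Values express reduction in yeast growth under compound treatment, referenced to vehicle-treated cells.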

[12] = NCI Yeast Anticancer Drug Screen. Data for the mlh1 strain (AID 171);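 further: 0% = growth of vehicle-treated control cultures of the same strain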; settings: S. cerevisiae mlh1 strain growth inhibition, stronger effect = higher value
In short: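 Steps: expose the defined-mutant yeast strain to compound; expose a parallel culture to vehicle; measure growth; express compound effect as inhibition relative to the vehicle culture.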

[13] = NCI Yeast Anticancer Drug Screen. Data for the sgs1 strain (AID 173);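 further: 0% = growth of vehicle-only control cultures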; settings: S. cerevisiae sgs1 mutant, stronger effect = higher value
In short: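 Treat defined-mutant yeast with compound; measure growth; calculate inhibition relative to vehicle-treated cells.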

[14] = NCI Yeast Anticancer Drug Screen. Data for the mlh1 rad18 strain (AID 175); settings: S. cerevisiae mlh1 rad18 strain growth inhibition, stronger effect = higher value
In short: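 Test agents were incubated with a yeast strain of defined genotype (DNA damage repair defect). Inhibition of growth was derived by comparison with vehicle-exposed cultures.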

[15] = NCI Yeast Anticancer Drug Screen. Data for the rad18 strain (AID 177); settings: S. cerevisiae rad18 mutant growth inhibition, stronger effect = higher value
In short: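 A genetically defined yeast mutant impaired in DNA damage repair was treated with test compounds, then its growth was measured against cultures receiving vehicle alone.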

[16] = NCI Yeast Anticancer Drug Screen. Data for the sgs1 mgt1 strain (AID 161);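 further: 0% = growth of cultures given vehicle only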; settings: S. cerevisiae sgs1 mgt1 strain, stronger effect = higher value
In short: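 Compounds are added to genetically altered yeast, and growth is compared with cultures given vehicle alone to give percent inhibition.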

[17] = at 5.0 µM (retest, dose inferred, filed as 0.5)
[18] = at 50.0 µM (retest, dose inferred, filed as 5.0)

Measured: growth inhibition

CC(=O)/C(=C\c1ccc(Cl)c(Cl)c1)C(=O)C(C)CN(C)C (stereo not drawn)
inactive: [1]; at 1.2 µM 19% | [1]; at 3.7 µM 21% | [1]; at 11.0 µM 33% | [1]; at 33.0 µM 52% | [2]; at 1.2 µM -12% | [2]; at 3.7 µM -13% | [2]; at 11.0 µM -12% | [2]; at 33.0 µM 10% | [3]; at 1.2 µM 7% | [3]; at 3.7 µM 7% | [3]; at 11.0 µM 3% | [3]; at 33.0 µM 37% | [4]; at 1.2 µM 6% | [4]; at 3.7 µM -2% | [4]; at 11.0 µM 10% | [4]; at 33.0 µM 46% | [5]; at 1.2 µM 26% | [5]; at 3.7 µM 22% | [5]; [17] 14% | [5]; at 11.0 µM 18% | [5]; at 33.0 µM 62% | [5]; [18] 36% | [5]; at 50.0 µM 64.4% | [6]; at 1.2 µM 19% | [6]; at 3.7 µM 29% | [6]; [17] 9% | [6]; at 11.0 µM 38% | [6]; at 33.0 µM 51% | [7]; at 1.2 µM -3% | [7]; at 3.7 µM 2% | [7]; at 11.0 µM -8% | [7]; at 33.0 µM 22% | [8]; at 1.2 µM 8% | [8]; at 3.7 µM -2% | [8]; at 11.0 µM 17% | [8]; at 33.0 µM 44% | [9]; [17] -1% | [10]; at 1.2 µM 7% | [10]; at 3.7 µM -1% | [10]; [17] 12% | [10]; at 11.0 µM 11% | [10]; at 33.0 µM 53% | [11]; at 1.2 µM -12% | [11]; at 3.7 µM -6% | [11]; at 11.0 µM -1% | [12]; at 1.2 µM 6% | [12]; at 3.7 µM -2% | [12]; at 11.0 µM 10% | [12]; at 33.0 µM 46% | [13]; at 1.2 µM 40% | [13]; at 3.7 µM 48% | [13]; at 11.0 µM 64% | [14]; [17] 16% | [15]; at 1.2 µM 26% | [15]; at 3.7 µM 30% | [15]; at 11.0 µM 55%
active: [1]; at 100.0 µM 91% | [2]; at 100.0 µM 90% | [3]; at 100.0 µM 90% | [4]; at 100.0 µM 93% | [5]; at 100.0 µM 91% | [6]; [18] 76% | [6]; at 50.0 µM 87.5% | [6]; at 100.0 µM 93% | [7]; at 100.0 µM 92% | [8]; at 100.0 µM 81% | [9]; [18] 93% | [9]; at 50.0 µM 81.2% | [10]; [18] 96% | [10]; at 50.0 µM 82.8% | [10]; at 100.0 µM 93% | [11]; at 33.0 µM 88% | [11]; at 100.0 µM 98% | [12]; at 100.0 µM 93% | [13]; at 33.0 µM 76% | [13]; at 100.0 µM 97% | [14]; [18] 97% | [14]; at 50.0 µM 90.3% | [15]; at 33.0 µM 82% | [15]; at 100.0 µM 93%

NC(=S)N1N=C2c3ccccc3CC[C@H]2[C@@H]1c1ccc(Cl)cc1
inactive: [1]; at 1.2 µM 26% | [1]; at 3.7 µM 31% | [1]; at 11.0 µM 39% | [1]; at 33.0 µM 48% | [2]; at 1.2 µM 11% | [2]; at 3.7 µM 9% | [2]; at 11.0 µM 31% | [2]; at 33.0 µM 46% | [3]; at 1.2 µM -14% | [3]; at 3.7 µM -10% | [3]; at 11.0 µM -14% | [3]; at 33.0 µM 8% | [3]; at 100.0 µM 37% | [4]; at 1.2 µM 7% | [4]; at 3.7 µM -10% | [4]; at 11.0 µM 0% | [4]; at 33.0 µM 29% | [5]; at 1.2 µM -6% | [5]; at 3.7 µM -2% | [5]; [17] -20% | [5]; at 11.0 µM 29% | [5]; at 33.0 µM 36% | [6]; at 1.2 µM -17% | [6]; at 3.7 µM 9% | [6]; [17] 7% | [6]; at 11.0 µM 23% | [6]; at 33.0 µM 58% | [16]; [17] -15% | [8]; at 1.2 µM -6% | [8]; at 3.7 µM -10% | [8]; at 11.0 µM 18% | [8]; at 33.0 µM 42% | [9]; [17] 12% | [10]; at 1.2 µM -12% | [10]; at 3.7 µM 9% | [10]; [17] 34% | [10]; at 11.0 µM 26% | [10]; at 33.0 µM 46% | [11]; at 1.2 µM 8% | [11]; at 3.7 µM 14% | [11]; at 11.0 µM 11% | [11]; at 33.0 µM 35% | [12]; at 1.2 µM 2% | [12]; at 3.7 µM 2% | [12]; at 11.0 µM 28% | [12]; at 33.0 µM 51% | [13]; at 1.2 µM 22% | [13]; at 3.7 µM 33% | [13]; at 11.0 µM 46% | [13]; at 33.0 µM 67% | [14]; [17] 7% | [15]; at 1.2 µM 1% | [15]; at 3.7 µM 8% | [15]; at 11.0 µM -9% | [15]; at 33.0 µM 45%
active: [1]; at 100.0 µM 88% | [2]; at 100.0 µM 90% | [4]; at 100.0 µM 85% | [5]; [18] 78% | [5]; at 50.0 µM 83% | [5]; at 100.0 µM 85% | [6]; [18] 90% | [6]; at 50.0 µM 85.8% | [6]; at 100.0 µM 88% | [16]; [18] 79% | [16]; at 50.0 µM 84.8% | [8]; at 100.0 µM 86% | [9]; [18] 91% | [9]; at 50.0 µM 84.7% | [10]; [18] 93% | [10]; at 50.0 µM 83.2% | [10]; at 100.0 µM 89% | [11]; at 100.0 µM 89% | [12]; at 100.0 µM 89% | [13]; at 100.0 µM 91% | [14]; [18] 93% | [14]; at 50.0 µM 80.2% | [15]; at 100.0 µM 89%

NC(=S)N1N=C2c3ccccc3CC[C@@H]2[C@@H]1c1ccccc1
active: [1]; at 100.0 µM 77% | [4]; at 100.0 µM 88% | [5]; [18] 79% | [5]; at 50.0 µM 75.6% | [5]; at 100.0 µM 86%
inactive: [1]; at 1.2 µM -34% | [1]; at 3.7 µM -17% | [1]; at 11.0 µM -8% | [1]; at 33.0 µM 7% | [2]; at 1.2 µM 11% | [2]; at 3.7 µM 2% | [2]; at 11.0 µM 2% | [2]; at 33.0 µM 9% | [2]; at 100.0 µM 67% | [3]; at 1.2 µM -31% | [3]; at 3.7 µM -36% | [3]; at 11.0 µM -49% | [3]; at 33.0 µM -40% | [3]; at 100.0 µM -23% | [4]; at 1.2 µM -17% | [4]; at 3.7 µM -29% | [4]; at 11.0 µM -19% | [4]; at 33.0 µM 15% | [5]; at 1.2 µM -13% | [5]; at 3.7 µM -2% | [5]; [17] 35% | [5]; at 11.0 µM -1% | [5]; at 33.0 µM 15% | [6]; at 1.2 µM -10% | [6]; at 3.7 µM -13%
